The source of these data is PubChem BioAssay AID435005 (Broad Institute, 2010).

Out of some 300,000 compounds screened, about 2,400 (0.8%) were called active.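 Rule for the calls: active = Every replicate reaches about 75%, or at least half do and their mean reaches it too (limit read from the data); inconclusive = At least half of replicates reach the limit but their mean does not; inactive = Under half of replicates reach the limit.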 The entries come from a sample that favours actives as a whole.

The experiment in a line: inhibitors of cytokine-induced beta cell apoptosis, primary screen, luminescence (AID 435005).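 Note: 0% = cytokine-treated negative control wells and 100% = positive control rescue; higher means more ATP so stronger rescue from cytokine killing.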 Conditions: INS-1E cytokine-induced death, ATP luminescence, 48 h; active compounds read high; concentration not given here.
As for `CCCCCCCCCCCCn1ccc(=N)cc1`, the protection from apoptosis is 117% (active).
As to `COC(=O)C1=C(c2ccc(F)cc2OCc2ccccc2)C[C@@H]2CC[C@H]1N2C(=O)NCc1ccc(OC)c(OC)c1`, the protection from apoptosis was -1.83% (inactive).
The same measure for `C[C@]12CCC3C(CC[C@H]4C[C@@H](O)CC[C@]34C)C1CC[C@@H]2O` (stereo not given in full): 1.25% (inactive).
The same measure for `Clc1cccc(Cl)c1Cl`: 5.51% (inactive); for `CCOc1cccc(=NC2CCCCC2)c2c(C)[nH]c(C)c12`: 115% (active).
Consider `COC(=O)C1=C(c2ccccc2OCc2ccccc2)C[C@@H]2CC[C@H]1N2C(=O)NCc1ccc(OC)cc1`, for which the protection from apoptosis is -9.52% (inactive).
With `C[C@]12CC[C@H](O)CC1=C([N+](=O)[O-])CC1C2CC[C@@]2(C)C1CC[C@@H]2O` (stereo not given in full), the protection from apoptosis was -1.49% (inactive).
Turning to `C[C@]12CCC3C(CC[C@H]4C[C@@H](O)CC[C@]34C)C1C[C@@H](O)[C@H]2O` (stereo not given in full), the protection from apoptosis was 0.154% (inactive).
As to `O=C1C2(Cl)C3(Cl)C4(Cl)C(Cl)(Cl)C5(Cl)C3(Cl)C1(Cl)C5(Cl)C24Cl` (stereo not given), the protection from apoptosis was -14.2% (inactive).
Consider `CCC(=O)c1ccc(OCC(=O)N2CCN(CC(=O)Nc3ccc(C)cc3)CC2)cc1`, for which the protection from apoptosis is 4.28% (inactive).
